These results are taken from PubChem BioAssay.

By inhibition is commonly meant the relative decrease from the control value, in per cent.

Inconclusive results are not listed. Activity calls are given as the source filed them.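 The calls were made as follows, unless noted: active = inhibition above the screen-wide mean plus 3 SD, about 51%; inactive = the rest.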

Test [1] is described as follows: rapamycin-like changes in RPL19A-GFP expression – cell-based, S. cerevisiae, multiplex flow cytometry, primary screen (AID 1862; in the data active = percent of DMSO control GFP below about 86%;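 also: lower values mimic rapamycin by blocking the RPL19A rise seen in DMSO cells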). The following applies: S. cerevisiae RPL19A-GFP strain, flow cytometry fluorescence, 3 h; at 10 µM; stronger effect = lower value. On the technique in general: Flow cytometry measures light scatter and fluorescence of single cells or particles in a stream.

The nature of test [2]: TOR pathway GLN3 branch reporter MEP2-GFP changes – S. cerevisiae, multiplex flow cytometry, primary screen (AID 1867;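 active = GFP response, as percent of the DMSO control, above the screen-wide mean plus 3 SD, about 139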;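 also: median GFP channel fluorescence of barcode-gated MEP2-GFP cells measured by flow cytometry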). The following applies: S. cerevisiae MEP2-GFP strain, 3 h, at 10 µM, stronger effect = higher value, 100% means same as DMSO wells.
Test [3] in a line: TOR pathway RTG branch CIT2 reporter changes – S. cerevisiae, GFP fusion, multiplex flow cytometry, primary screen (AID 1870;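 active = percent response above a set limit, the screen-wide mean plus 3 SD, cut at about 130% in these data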;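 also: barcoded CIT2-GFP strain pooled with four other GFP strains with rapamycin as positive control; median GFP fluorescence per well over plate mean of DMSO wells so 100% = DMSO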). The conditions noted are these: S. cerevisiae CIT2-GFP expression, 3 h, at 10 µM, stronger effect = higher value.
The nature of test [4]: TOR pathway LAP4-GFP level changes – S. cerevisiae, multiplex flow cytometry, primary screen (AID 1873;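 active = GFP signal, as percent of the solvent control, above the screen mean plus 3 SD, about 149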). The conditions noted are these: S. cerevisiae LAP4-GFP expression, 3 h, at 10 µM, stronger effect = higher value.
A short description of test [5]: yeast AGP1-GFP level changes, GLN3 branch – cell-based, multiplex flow cytometry, S. cerevisiae, primary screen (AID 1887;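 active = GFP signal above the screen-wide mean plus 3 SD, that is over about 124.5% of the solvent control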;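 also: AGP1-GFP fusion strain of S. cerevisiae within a five-strain barcoded multiplex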). The following applies: 3 h, at 10 µM, stronger effect = higher value.
The nature of test [6]: reduced mouse 2C T cell binding to pMHC/ICAM-1 vesicles – MLPCN validation set, flow cytometry, LFA-1/ICAM-1 modulator project, pilot screen (AID 2523;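 active = response below a set limit, under 55% cells CD8-positive and vesicle-bound, and CD8 cells' 90th-percentile brightness under 279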;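 as to vesicle binding response: mean PE anti-B7-1 fluorescence of CD8+ cells relative to row control; 100% = QL9-loaded vesicles with DMSO vehicle in the same plate row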). The conditions noted are these: 2C mouse CD8+ T cells, at 7 µM, stronger effect = lower value; double positive events: measured here: CD8+/vesicle+ event percentage.
Test [7] has as its target Integrin beta-1 (Homo sapiens) + Integrin alpha-4 (Homo sapiens) (UniProt P13612+P05556). Briefly: alpha4beta1 integrin LIBS antibody binding reduction – U937 cells, HUTS-21 mAb, flow cytometry, validation set, VLA-4 allosteric modulator project, pilot screen (AID 2674;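 active = inhibition above 50%, about 3 SD of the validation set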;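 also: antibody binding induced by the VLA-4 ligand LDV present at three times its Kd; 0% = LDV ligand with antibody and no compound and 100% = antibody without LDV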). The conditions noted are these: HUTS-21 LIBS mAb binding, at 6.7 µM, stronger effect = higher value, binding induced by LDV ligand.

Test [8] in a line: calorie-restriction mimetic ROS inhibitors, yeast – validation compound set, pilot screen (AID 2706;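 active = superoxide response below 65% of plate, a cut near 3 SD across the whole screen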;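 also: yeast exposed to compound for one week at 30 degrees C before staining; 100% = mean of all compound wells on the same plate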). The following applies: S. cerevisiae aging, superoxide DHE fluorescence; at 10 µM; stronger effect = lower value.
Test [9] has as its target Beta-adrenergic receptor kinase 1 (Homo sapiens) (UniProt P25098). Nature of the test: GRK2 binders displacing RNA aptamer, biochemical, validation, human GRK2, bead flow cytometry (AID 488806;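 active = aptamer binding inhibition above 30%, about 3 SD of noise from non-fluorescent compounds; inactive = inhibition at or below 30%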). The following applies: bead-bound GRK2, FAM-aptamer displacement, at 10 µM, stronger effect = higher value.
Test [10] deals with Beta-2 adrenergic receptor (Homo sapiens) (UniProt P07550). Nature of the test: agonist-induced loss of surface beta2AR – cell-based, FAP fluorogen, flow cytometry, validation set, pilot screen (AID 504459;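 active = percent response above 42, roughly 3 SD of non-fluorescent test compounds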;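 also: agonist-driven loss of surface beta2AR via internalization measured by FAP dye flow cytometry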). The following applies: Am2.2-beta2AR cells, at 10 µM, stronger effect = higher value.
In test [11] the target is AP-2 complex subunit beta (Homo sapiens) (UniProt P63010). Briefly: beta-arrestin/AP2 interaction blockers – biochemical, validation set, GST-AP2 beads, flow cytometry, pilot screen (AID 504541;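 active = inhibition above 54%, about 3 SD of non-fluorescent compounds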;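 also: AP2 carries R879A mutation and is captured from E. coli lysate; bead-bound FITC arrestin peptide fluorescence measuring arrestin peptide binding to AP2; 0% = DMSO wells and 100% = excess unlabeled arrestin peptide control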). The following applies: FITC arrestin peptide, at 10 µM, stronger effect = higher value, AP2 beta2 appendage fragment, R879A mutant.
The nature of test [12]: cytosolic pH regulators acting via V-ATPase – S. cerevisiae, pHLuorin, HTS validation (AID 504600; in the data active = response above about 15%;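 also: plate controls were DMSO for no effect and reference compound for full effect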). The following applies: V-ATPase proton transport, at 10 µM, stronger effect = higher value.
For test [13], the system named is anti-desmoglein-3 scFv antibody binding to human DSG3. Briefly: blockers of pathogenic pemphigus antibody–desmoglein-3 binding – biochemical, validation compound set, bead-based, flow cytometry, pilot screen (AID 588368;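 active = binding below the plate cutoff, the plate median minus 3 SD, with a reading above zero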;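 also: signal is the median channel fluorescence of bead-bound GFP antibody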). The conditions noted are these: Protein G beads, DSG3-Fc, scFv-GFP binding, at 10 µM, stronger effect = lower value.
Test [14] in a line: Nile Red efflux blockade in pump-expressing yeast – validation compound set, multiplex, phenotypic, pilot screen (AID 588506;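 active = efflux inhibition above 0.42, the validation set average plus 4 SD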;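 also: Nile Red retained in cells so higher fluorescence means more efflux inhibition; 0 = negative control wells and 1 = enniatin B 25 µM full block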). The following applies: S. cerevisiae pump-expressing triplex, Nile Red efflux flow cytometry; at 10 µM; stronger effect = higher value; the pumps come from Candida albicans.
In test [15] the target is ATP-binding cassette sub-family B member 6 (Homo sapiens) (UniProt Q9NP58). Briefly: blockers of ABCB6-driven porphyrin uptake – K562-ABCB6 cells, flow cytometry, validation set, pilot screen (AID 588550).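 Also: 0% = DMSO wells and 100% = benzethonium chloride 70 µM positive control.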 The conditions noted are these: K562-ABCB6 porphyrin accumulation, 1 h, at 10 µM, stronger effect = higher value.
Test [16] in a line: AML differentiation inducers, ER-HoxA9 marrow cells – cell-based, GFP/MAC1 double positive, flow cytometry, validation set, primary screen (AID 588685;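 active = differentiation response of at least 50%, scaled between solvent and reference control, from cells with both markers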;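 also: compound exposure lasts four days before antibody staining and flow analysis; 0% = DMSO wells and 100% = 5 µM fulvestrant positive control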). The conditions noted are these: stronger effect = higher value, normalized: vehicle 0, fulvestrant 100.

AP-2 complex subunit beta (Homo sapiens), sequence (P63010 whole entry, looked up, the tested form may be a part, one chain of several): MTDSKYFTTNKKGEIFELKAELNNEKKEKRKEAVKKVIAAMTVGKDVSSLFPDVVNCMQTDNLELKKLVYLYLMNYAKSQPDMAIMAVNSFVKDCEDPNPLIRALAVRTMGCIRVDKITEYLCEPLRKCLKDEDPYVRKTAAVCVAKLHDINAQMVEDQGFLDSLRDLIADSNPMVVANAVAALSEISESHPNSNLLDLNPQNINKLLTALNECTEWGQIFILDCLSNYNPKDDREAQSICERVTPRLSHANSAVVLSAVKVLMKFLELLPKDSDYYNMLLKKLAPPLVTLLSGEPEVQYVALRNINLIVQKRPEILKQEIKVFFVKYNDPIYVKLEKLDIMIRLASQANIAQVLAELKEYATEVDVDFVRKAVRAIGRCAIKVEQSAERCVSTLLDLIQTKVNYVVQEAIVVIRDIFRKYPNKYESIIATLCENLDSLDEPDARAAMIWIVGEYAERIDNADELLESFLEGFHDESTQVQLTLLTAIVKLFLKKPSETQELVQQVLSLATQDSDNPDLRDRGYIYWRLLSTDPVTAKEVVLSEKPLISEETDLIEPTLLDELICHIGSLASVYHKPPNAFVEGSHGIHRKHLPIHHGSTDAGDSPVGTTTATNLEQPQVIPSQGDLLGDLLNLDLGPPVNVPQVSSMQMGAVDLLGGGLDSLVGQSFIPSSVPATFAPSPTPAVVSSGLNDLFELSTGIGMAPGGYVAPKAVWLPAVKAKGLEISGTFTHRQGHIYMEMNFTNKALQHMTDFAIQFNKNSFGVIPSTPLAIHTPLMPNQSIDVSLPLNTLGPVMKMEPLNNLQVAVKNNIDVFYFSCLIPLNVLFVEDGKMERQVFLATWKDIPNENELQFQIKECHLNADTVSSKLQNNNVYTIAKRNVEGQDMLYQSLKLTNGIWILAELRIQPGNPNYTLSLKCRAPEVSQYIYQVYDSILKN
Beta-adrenergic receptor kinase 1 (Homo sapiens), sequence (P25098 whole entry, looked up): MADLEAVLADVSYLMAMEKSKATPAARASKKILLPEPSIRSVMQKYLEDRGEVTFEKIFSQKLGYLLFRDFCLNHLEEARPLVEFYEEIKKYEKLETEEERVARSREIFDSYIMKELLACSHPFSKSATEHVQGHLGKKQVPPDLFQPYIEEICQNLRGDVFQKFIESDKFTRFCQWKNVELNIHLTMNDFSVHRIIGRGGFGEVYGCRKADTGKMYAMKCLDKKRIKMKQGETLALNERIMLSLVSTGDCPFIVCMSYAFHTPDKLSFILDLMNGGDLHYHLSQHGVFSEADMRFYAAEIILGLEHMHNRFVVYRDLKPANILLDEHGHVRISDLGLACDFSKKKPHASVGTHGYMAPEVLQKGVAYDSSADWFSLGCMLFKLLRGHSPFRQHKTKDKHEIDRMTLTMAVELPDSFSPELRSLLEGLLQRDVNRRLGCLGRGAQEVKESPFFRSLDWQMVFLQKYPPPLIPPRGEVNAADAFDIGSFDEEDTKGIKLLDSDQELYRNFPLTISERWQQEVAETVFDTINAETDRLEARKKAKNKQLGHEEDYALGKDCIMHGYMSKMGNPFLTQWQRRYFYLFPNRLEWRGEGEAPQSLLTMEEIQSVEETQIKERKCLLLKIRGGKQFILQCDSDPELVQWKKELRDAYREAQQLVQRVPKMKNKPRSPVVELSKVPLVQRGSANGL
Integrin beta-1 (Homo sapiens) + Integrin alpha-4 (Homo sapiens), sequence (P05556 whole entry, looked up): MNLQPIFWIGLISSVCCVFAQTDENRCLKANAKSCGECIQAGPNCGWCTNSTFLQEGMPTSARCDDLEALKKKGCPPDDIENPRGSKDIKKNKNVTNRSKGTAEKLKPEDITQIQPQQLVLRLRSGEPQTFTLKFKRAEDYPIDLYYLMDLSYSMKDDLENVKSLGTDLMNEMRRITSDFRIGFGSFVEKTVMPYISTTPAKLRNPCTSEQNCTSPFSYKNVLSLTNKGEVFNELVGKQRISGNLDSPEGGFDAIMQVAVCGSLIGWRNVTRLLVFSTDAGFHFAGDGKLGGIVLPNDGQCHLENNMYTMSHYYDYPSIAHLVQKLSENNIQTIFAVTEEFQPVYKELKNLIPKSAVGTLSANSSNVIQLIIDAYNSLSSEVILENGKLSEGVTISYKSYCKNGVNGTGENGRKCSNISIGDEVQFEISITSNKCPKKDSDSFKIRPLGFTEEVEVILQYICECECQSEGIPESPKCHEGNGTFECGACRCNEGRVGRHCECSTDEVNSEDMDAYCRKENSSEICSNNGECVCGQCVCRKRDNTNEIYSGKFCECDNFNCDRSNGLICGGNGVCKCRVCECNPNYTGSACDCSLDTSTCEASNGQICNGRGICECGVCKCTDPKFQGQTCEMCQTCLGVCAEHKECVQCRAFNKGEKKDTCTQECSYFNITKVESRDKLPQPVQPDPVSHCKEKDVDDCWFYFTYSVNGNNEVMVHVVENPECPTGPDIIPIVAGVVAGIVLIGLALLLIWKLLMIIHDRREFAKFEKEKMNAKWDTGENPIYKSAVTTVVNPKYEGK
Integrin beta-1 (Homo sapiens) + Integrin alpha-4 (Homo sapiens), sequence (P13612 whole entry, looked up): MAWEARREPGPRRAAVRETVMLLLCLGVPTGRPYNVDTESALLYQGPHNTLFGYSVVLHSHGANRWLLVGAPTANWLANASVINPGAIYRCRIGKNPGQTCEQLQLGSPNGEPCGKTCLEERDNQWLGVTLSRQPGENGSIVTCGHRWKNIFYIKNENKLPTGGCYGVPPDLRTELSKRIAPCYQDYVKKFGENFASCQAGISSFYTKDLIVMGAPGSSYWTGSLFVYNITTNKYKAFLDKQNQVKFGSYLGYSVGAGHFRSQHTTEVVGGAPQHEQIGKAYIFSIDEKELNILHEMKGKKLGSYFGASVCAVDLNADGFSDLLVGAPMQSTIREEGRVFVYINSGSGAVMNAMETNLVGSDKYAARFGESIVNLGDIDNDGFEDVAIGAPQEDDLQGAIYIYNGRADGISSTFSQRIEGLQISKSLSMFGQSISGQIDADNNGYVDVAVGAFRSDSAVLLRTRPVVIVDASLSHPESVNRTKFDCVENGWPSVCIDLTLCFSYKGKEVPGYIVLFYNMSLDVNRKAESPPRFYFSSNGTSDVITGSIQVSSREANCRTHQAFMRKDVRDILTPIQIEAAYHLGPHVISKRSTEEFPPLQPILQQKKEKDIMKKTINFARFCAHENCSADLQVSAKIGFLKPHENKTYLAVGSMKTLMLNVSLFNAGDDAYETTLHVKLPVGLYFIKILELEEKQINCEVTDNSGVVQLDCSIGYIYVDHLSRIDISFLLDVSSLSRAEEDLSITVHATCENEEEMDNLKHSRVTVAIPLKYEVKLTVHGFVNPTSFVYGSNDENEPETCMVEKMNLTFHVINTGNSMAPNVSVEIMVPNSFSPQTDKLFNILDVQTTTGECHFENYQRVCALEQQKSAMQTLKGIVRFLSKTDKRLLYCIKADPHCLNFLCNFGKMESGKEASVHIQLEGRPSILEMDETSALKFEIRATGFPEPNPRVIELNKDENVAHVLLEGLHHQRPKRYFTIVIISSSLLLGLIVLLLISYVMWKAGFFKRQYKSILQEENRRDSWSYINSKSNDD
Beta-2 adrenergic receptor (Homo sapiens), sequence (P07550 whole entry, looked up): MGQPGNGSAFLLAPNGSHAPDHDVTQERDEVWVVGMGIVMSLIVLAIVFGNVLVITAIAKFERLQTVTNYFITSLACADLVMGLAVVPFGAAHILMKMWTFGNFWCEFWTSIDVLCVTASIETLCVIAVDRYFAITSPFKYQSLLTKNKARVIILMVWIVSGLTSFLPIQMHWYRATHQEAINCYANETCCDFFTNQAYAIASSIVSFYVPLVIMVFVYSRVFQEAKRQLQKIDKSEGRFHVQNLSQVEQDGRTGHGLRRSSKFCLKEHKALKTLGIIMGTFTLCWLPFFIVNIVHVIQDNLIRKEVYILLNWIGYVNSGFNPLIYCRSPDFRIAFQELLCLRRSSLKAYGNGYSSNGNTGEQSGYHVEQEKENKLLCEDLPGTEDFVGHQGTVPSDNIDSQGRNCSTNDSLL
ATP-binding cassette sub-family B member 6 (Homo sapiens), sequence (Q9NP58 whole entry, looked up): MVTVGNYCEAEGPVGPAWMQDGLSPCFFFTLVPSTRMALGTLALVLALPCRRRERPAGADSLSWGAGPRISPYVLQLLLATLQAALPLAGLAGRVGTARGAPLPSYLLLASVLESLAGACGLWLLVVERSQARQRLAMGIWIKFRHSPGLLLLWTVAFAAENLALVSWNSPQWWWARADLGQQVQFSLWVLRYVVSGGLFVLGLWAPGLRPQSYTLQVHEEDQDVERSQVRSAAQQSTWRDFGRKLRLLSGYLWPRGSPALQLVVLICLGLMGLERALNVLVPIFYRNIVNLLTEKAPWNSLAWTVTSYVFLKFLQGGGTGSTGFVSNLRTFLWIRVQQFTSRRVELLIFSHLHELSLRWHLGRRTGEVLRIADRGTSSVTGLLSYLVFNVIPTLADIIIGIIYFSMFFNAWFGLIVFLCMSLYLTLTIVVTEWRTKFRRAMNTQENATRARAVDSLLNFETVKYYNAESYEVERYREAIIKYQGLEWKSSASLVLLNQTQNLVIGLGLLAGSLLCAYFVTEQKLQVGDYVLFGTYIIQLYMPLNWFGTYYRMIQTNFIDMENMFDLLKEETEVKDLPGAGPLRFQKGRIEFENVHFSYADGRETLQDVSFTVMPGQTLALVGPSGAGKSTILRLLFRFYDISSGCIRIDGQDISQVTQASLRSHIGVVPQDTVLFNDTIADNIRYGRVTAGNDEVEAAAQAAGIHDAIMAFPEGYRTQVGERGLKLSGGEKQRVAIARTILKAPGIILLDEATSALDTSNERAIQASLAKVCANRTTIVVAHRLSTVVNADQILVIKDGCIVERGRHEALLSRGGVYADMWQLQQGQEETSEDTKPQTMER

With `CC(=O)[C@H]1CC[C@H]2[C@@H]3C[C@H](C)C4=CC(=O)CC[C@]4(C)[C@H]3[C@@H](O)C[C@]12C`, the percent of DMSO control GFP in [1] was 95.9% (inactive). In addition, the GFP response vs DMSO in test [2] was 116% (inactive); in test [4], 86.9% (inactive). For the same compound, the percent response of DMSO control in test [3] is 102% (inactive). Besides, in test [5], the GFP response, % of DMSO is 92.6% (inactive). The compound further returned a double positive events in test [6] of 63.6%. The vesicle binding response in test [6] was 151% (inactive). Besides, the inhibition in test [7] is 2.58% (inactive); in [11] it was -0.56% (inactive); in test [15], 9% (inactive). Moreover, in test [8], the superoxide response (% of plate) is 95.6% (inactive). In [9], the aptamer binding inhibition is 8% (inactive). Also, the response was -10% (inactive) in [10] and 2.7% (inactive) in test [12]. Further, the binding (% of control) in test [13] was 108% (inactive). In addition, in test [14], the efflux inhibition (fraction of control) is 0.09 (inactive). Besides, in [16], the differentiation response was -2.46% (inactive).

In the case of `CCOC(=O)N1CCN(Cc2nc(Cc3cccc(F)c3)no2)CC1`, in test [1], the percent of DMSO control GFP is 102% (inactive). Further, the values for the GFP response vs DMSO in test [2] and in test [4] were 105% (inactive) and 99.9% (inactive), respectively. In addition, in test [3], the percent response of DMSO control was 100% (inactive). Moreover, in test [5], the GFP response, % of DMSO was 101% (inactive). The compound also came in with a double positive events in test [6] of 64.5%. Further, the vesicle binding response in test [6] is 171% (inactive). Moreover, the inhibition is -3.57% (inactive) in test [7], -8.69% (inactive) in [11] and 13% (inactive) in [15]. Also, the superoxide response (% of plate) in test [8] is 103% (inactive). Also, in test [9], the aptamer binding inhibition was 5% (inactive). Further, the response was 0.58% (inactive) in [10] and 2.06% (inactive) in test [12]. For the same compound, the binding (% of control) in test [13] was 94.8% (inactive). In addition, in [14], the efflux inhibition (fraction of control) was 0.02 (inactive). Moreover, the differentiation response in test [16] is 4.15% (inactive).

As to `COc1ccccc1C(=O)Oc1ccc2c(c1)O/C(=C\c1ccncc1)C2=O`, the percent of DMSO control GFP in test [1] was 94.7% (inactive). Moreover, the GFP response vs DMSO was 105% (inactive) in test [2] and 126% (inactive) in test [4]. The percent response of DMSO control in [3] was 97.7% (inactive). Besides, in test [5], the GFP response, % of DMSO was 105% (inactive). In test [6], this compound showed a double positive events of 63.9%. In addition, the vesicle binding response in test [6] is 274% (inactive). In addition, the inhibition in [7] was -58.2% (inactive); in test [11], 3.83% (inactive); in [15] it was -9% (inactive). Further, in [8], the superoxide response (% of plate) is 119% (inactive). In addition, in [9], the aptamer binding inhibition was -1% (inactive). Moreover, the response in [10] was -22.5% (inactive); in test [12], 0.47% (inactive). Further, the binding (% of control) in test [13] was 103% (inactive). For the same compound, in test [14], the efflux inhibition (fraction of control) was 0.17 (inactive). For the same compound, in test [16], the differentiation response was 10.8% (inactive).

With `CCn1cc(C(=O)O)c(=O)c2ccc(C)nc21`, the percent of DMSO control GFP in test [1] was 99.5% (inactive). In addition, the GFP response vs DMSO is 98.7% (inactive) in test [2] and 93.7% (inactive) in test [4]. Moreover, in [3], the percent response of DMSO control is 92.4% (inactive). Further, in [5], the GFP response, % of DMSO was 106% (inactive). The same compound yielded a double positive events in test [6] of 55.9%. In addition, in [6], the vesicle binding response is 172% (inactive). Besides, the inhibition in [7] was -15.8% (inactive); in test [11], -4.75% (inactive); in [15], -8% (inactive). Besides, the superoxide response (% of plate) in test [8] was 99.5% (inactive). Moreover, the aptamer binding inhibition in [9] was -1% (inactive). Also, the response in test [10] was 3.04% (inactive); in test [12] it was -3.3% (inactive). In [13], the binding (% of control) is 108% (inactive). For the same compound, the efflux inhibition (fraction of control) in [14] is 0.085 (inactive). For the same compound, in [16], the differentiation response was -4.57% (inactive).

Take `CC(C)(Sc1cc(C(C)(C)C)c(O)c(C(C)(C)C)c1)Sc1cc(C(C)(C)C)c(O)c(C(C)(C)C)c1`: the percent of DMSO control GFP in [1] was 101% (inactive). Also, the figures for the GFP response vs DMSO in [2] and in test [4] were 105% (inactive) and 101% (inactive), respectively. Besides, in [3], the percent response of DMSO control was 107% (inactive). In addition, the GFP response, % of DMSO in [5] is 106% (inactive). In addition, the double positive events in test [6] is 60.1%. Further, in test [6], the vesicle binding response was 170% (inactive). In addition, the inhibition in test [7] was -2.43% (inactive); in test [11], 10.6% (inactive); in test [15], 21% (inactive). In addition, the superoxide response (% of plate) in test [8] was 90.1% (inactive). In addition, in [9], the aptamer binding inhibition is -5% (inactive). Also, the response was 1.22% (inactive) in test [10] and -3.38% (inactive) in test [12]. Further, the binding (% of control) in test [13] is 102% (inactive). Further, the efflux inhibition (fraction of control) in test [14] was -0.03 (inactive). In addition, the differentiation response in [16] is -17.7% (inactive).
